Measurements as given in the supplement of paper PMC12645437, “Orthogonal IMiD-Degron Pairs Induce Selective Protein Degradation in Cells” (ACS Chemical Biology, 2025).
The full ranking holds about 8,300 sequences; the median of “log2 fold change of degron read counts, EGFP-low vs EGFP+ sorted cells (limma voom), compound-induced degradation” is about -1.1, and the highest 2% start at about 3.2. Shown is part of a subset that was picked to be rich in the highest values.

B1: 46L_47D_49P_50I_52G_53F_54W_55C_67L_, Q9UKT9 (peptide)
chain: LDCPICGFWCTQKGNLLRHIKL
B2: 46F_47A_49P_50V_52G_53A_54V_55F_67L_, Q9UKT9 (peptide)
chain: FACPVCGAVFTQKGNLLRHIKL
B3: 46F_47Y_49P_50Q_52G_53A_54M_55F_67L_, Q9UKT9 (peptide)
chain: FYCPQCGAMFTQKGNLLRHIKL
B4: 46F_47C_49N_50V_52G_53A_54W_55F_67L_, Q9UKT9 (peptide)
chain: FCCNVCGAWFTQKGNLLRHIKL
B5: 46F_47I_49E_50V_52G_53A_54D_55F_67L_, Q9UKT9 (peptide)
chain: FICEVCGADFTQKGNLLRHIKL
B6: 46F_47T_49D_50V_52G_53A_54M_55F_67L_, Q9UKT9 (peptide)
chain: FTCDVCGAMFTQKGNLLRHIKL
B7: 46L_47S_49N_50Q_52G_53F_54V_55C_67L_, Q9UKT9 (peptide)
chain: LSCNQCGFVCTQKGNLLRHIKL
B8: 46F_47F_49P_50V_52G_53A_54C_55F_67L_, Q9UKT9 (peptide)
chain: FFCPVCGACFTQKGNLLRHIKL
B9: 46F_47V_49P_50V_52G_53A_54C_55F_67L_, Q9UKT9 (peptide)
chain: FVCPVCGACFTQKGNLLRHIKL
B10: 46F_47D_49P_50V_52G_53A_54C_55F_67L_, Q9UKT9 (peptide)
chain: FDCPVCGACFTQKGNLLRHIKL
B11: 46F_47H_49D_50V_52G_53A_54C_55F_67L_, Q9UKT9 (peptide)
chain: FHCDVCGACFTQKGNLLRHIKL
B12: 46F_47W_49D_50V_52G_53A_54C_55F_67L_, Q9UKT9 (peptide)
chain: FWCDVCGACFTQKGNLLRHIKL
B13: 46F_47A_49P_50V_52G_53A_54C_55F_67L_, Q9UKT9 (peptide)
chain: FACPVCGACFTQKGNLLRHIKL
B14: 46F_47V_49D_50V_52G_53A_54C_55F_67L_, Q9UKT9 (peptide)
chain: FVCDVCGACFTQKGNLLRHIKL
B15: 46F_47S_49P_50V_52G_53A_54C_55F_67L_, Q9UKT9 (peptide)
chain: FSCPVCGACFTQKGNLLRHIKL
B16: 46F_47R_49P_50V_52G_53A_54C_55F_67L_, Q9UKT9 (peptide)
chain: FRCPVCGACFTQKGNLLRHIKL
B17: 46F_47M_49P_50V_52G_53A_54C_55F_67L_, Q9UKT9 (peptide)
chain: FMCPVCGACFTQKGNLLRHIKL
B18: 46F_47G_49P_50V_52G_53A_54C_55F_67L_, Q9UKT9 (peptide)
chain: FGCPVCGACFTQKGNLLRHIKL
B19: 46F_47C_49P_50V_52G_53A_54C_55F_67L_, Q9UKT9 (peptide)
chain: FCCPVCGACFTQKGNLLRHIKL
B20: 46F_47F_49D_50Q_52G_53A_54E_55F_67L_, Q9UKT9 (peptide)
chain: FFCDQCGAEFTQKGNLLRHIKL
B21: 46F_47A_49P_50V_52G_53A_54F_55F_67L_, Q9UKT9 (peptide)
chain: FACPVCGAFFTQKGNLLRHIKL
B22: 46F_47E_49P_50I_52G_53H_54E_55F_67L_, Q9UKT9 (peptide)
chain: FECPICGHEFTQKGNLLRHIKL
B23: 46F_47L_49E_50I_52G_53R_54R_55F_67L_, Q9UKT9 (peptide)
chain: FLCEICGRRFTQKGNLLRHIKL
B24: 46F_47L_49N_50V_52G_53A_54S_55F_67L_, Q9UKT9 (peptide)
chain: FLCNVCGASFTQKGNLLRHIKL
B25: 46F_47F_49P_50I_52G_53H_54E_55F_67L_, Q9UKT9 (peptide)
chain: FFCPICGHEFTQKGNLLRHIKL
B26: 46F_47M_49N_50V_52G_53A_54M_55F_67L_, Q9UKT9 (peptide)
chain: FMCNVCGAMFTQKGNLLRHIKL
B27: 46F_47T_49N_50V_52G_53A_54L_55F_67L_, Q9UKT9 (peptide)
chain: FTCNVCGALFTQKGNLLRHIKL
B28: 46F_47K_49D_50I_52G_53A_54G_55F_67L_, Q9UKT9 (peptide)
chain: FKCDICGAGFTQKGNLLRHIKL

Molecular target: T1, CRBN, Q96SW2
T1 chain: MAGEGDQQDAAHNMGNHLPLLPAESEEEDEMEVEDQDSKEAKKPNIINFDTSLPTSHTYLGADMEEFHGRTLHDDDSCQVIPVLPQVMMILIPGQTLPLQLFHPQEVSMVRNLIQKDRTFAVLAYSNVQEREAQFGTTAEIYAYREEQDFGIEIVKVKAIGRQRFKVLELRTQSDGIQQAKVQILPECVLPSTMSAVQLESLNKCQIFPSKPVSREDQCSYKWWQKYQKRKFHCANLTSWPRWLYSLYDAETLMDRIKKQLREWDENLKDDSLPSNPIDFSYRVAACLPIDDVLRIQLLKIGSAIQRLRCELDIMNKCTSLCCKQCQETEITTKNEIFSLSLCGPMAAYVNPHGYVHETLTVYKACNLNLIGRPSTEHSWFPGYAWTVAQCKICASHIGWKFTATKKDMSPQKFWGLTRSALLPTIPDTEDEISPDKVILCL
Test: log2 fold change of degron read counts, EGFP-low vs EGFP+ sorted cells (limma voom), compound-induced degradation; higher = more compound-induced degradation of the degron-EGFP fusion; degrons are variants of IKZF1/3 zinc finger 2; compound dose not given here
Settings: Jurkat, 18 h

[1] = compound: compound 19 (5-tert-butyl-thalidomide)
[2] = compound: compound 22 (5-morpholino-thalidomide)
[3] = compound: compound 33 (diphenyl IMiD analogue)
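Further: pooled lentiviral library of zinc finger degron-EGFP fusions in mCherry-positive Jurkat cells, FACS-sorted after compound exposure, with degron abundance counted by next-generation sequencing.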

Sequence	log2 fold change of degron read counts [1]	log2 fold change of degron read counts [2]	log2 fold change of degron read counts [3]	log2 fold change of degron read counts (compound: thalidomide)
B1	-0.559	-0.625	0.68	1.33
B2	3.09	1.74	1.78	0.502
B3	0.518	0.45	0.601	-1.06
B4	-1.92	-1.43	-1.27	-1.34
B5	-2.24	-0.906	-0.571	0.184
B6	-1.4	-0.892	-0.371	-0.84
B7	-2.24	-2.61	-2	-2.24
B8	3	3.34	2.16	1.3
B9	-0.46	1.87	2.08	2.53
B10	1.39	-0.358	1.46	1.34
B11	0.383	0.3	-1.01	-2.43
B12	2.78	3.47	1.12	-0.931
B13	3.39	1.64	1.85	0.646
B14	-1.45	-0.0454	0.676	0.186
B15	2.64	1.8	2.73	1.07
B16	-0.619	0.101	1.52	0.981
B17	-0.624	0.321	2.31	0.962
B18	3.88	3.16	2.81	1.1
B19	2.37	1.98	2.99	2.06
B20	-0.653	-1.5	-2.48	-2.75
B21	1.92	-0.0365	0.632	-0.719
B22	-3.46	-3.29	-1.58	-1.82
B23	-1.65	-2.28	-1.89	-0.0712
B24	-1.47	-1.87	-0.611	-0.827
B25	-1.46	-1.37	-1.31	-1.41
B26	-2.09	-2.13	0.122	-1.26
B27	-2.25	-1.98	-0.325	-1.1
B28	0.734	-1.83	-2.3	-1.43
